High-throughput results as filed in PubChem.
An excerpt weighted towards active compounds, which were near 6.9% of everything screened.
JNK3 inh = JNK3 (human) kinase inhibition | purified JNK3 kinase activity, HTS | inhibition, % at 8 µM | 60,000 compounds, 0.61% hits | AID 746; in the data active = inhibition above about 17%;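 note: 0% = DMSO and 100% = reference inhibitor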
M1 antagonist = blocks the rat M1 muscarinic receptor response to acetylcholine. AID 628. CHO-M1 cells, Fluo-4 calcium, ACh EC80 antagonist mode; hits give low values. 64,000 compounds, 3.4% hits. B-score at 10 µM;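 active = calcium fluorescence response, raw or row-and-column corrected B-score, differing from the plate sample mean either way at a set confidence level, mostly lower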
FXIa inh mix = factor XIa (human) inhibition, mixture screen; P03951; purified FXIa, fluorogenic substrate, pooled mixtures; inhibition, % at 5 µM; 62,000 compounds, 0.19% hits;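 note: each value is inhibition by a whole ten-compound pool holding the compound; 0% = enzyme with no mixture and 100% = wells lacking enzyme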
HER2 expr 66K = inhibitors of human Her2 kinase expression; P04626; HER2 level % of control, % at 10 µM; 65,000 compounds, 0.69% hits; SKBR-3 HER2 protein level, AlphaScreen, 18-24 h; hits give low values; AID 645;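 active = HER2 level under 5% of the carrier-only control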;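 note: 100% = DMSO carrier and 0% = 500 nM PU-H71 HSP90 inhibitor; lower value means stronger loss of Her2 protein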
FXIIa mix inh = blocks human factor XIIa in pooled compound mixtures | P00748 | purified FXIIa, fluorogenic substrate | inhibition, % at 5 µM | 62,000 compounds, 0.2% hits | AID 684;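 note: 0% = enzyme without compound and 100% = no enzyme blank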
Target sequence (P00748 20-372 limits assumed): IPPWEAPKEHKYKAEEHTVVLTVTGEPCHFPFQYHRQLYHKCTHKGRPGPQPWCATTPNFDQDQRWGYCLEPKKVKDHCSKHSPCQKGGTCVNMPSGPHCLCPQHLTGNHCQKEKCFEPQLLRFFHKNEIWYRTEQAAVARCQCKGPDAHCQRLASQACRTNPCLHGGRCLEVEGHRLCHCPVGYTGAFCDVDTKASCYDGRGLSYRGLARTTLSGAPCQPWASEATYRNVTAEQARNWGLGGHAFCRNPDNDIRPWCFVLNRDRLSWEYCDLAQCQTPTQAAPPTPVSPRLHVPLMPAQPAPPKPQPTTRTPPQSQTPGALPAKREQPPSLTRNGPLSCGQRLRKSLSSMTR
Target sequence (P00748 373-615 limits assumed): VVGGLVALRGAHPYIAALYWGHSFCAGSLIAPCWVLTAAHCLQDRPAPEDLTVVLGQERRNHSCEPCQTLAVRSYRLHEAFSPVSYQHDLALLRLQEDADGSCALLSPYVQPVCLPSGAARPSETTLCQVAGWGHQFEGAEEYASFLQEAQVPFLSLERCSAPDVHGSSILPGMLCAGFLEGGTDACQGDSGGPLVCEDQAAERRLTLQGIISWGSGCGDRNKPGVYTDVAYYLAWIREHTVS
M1 agonist = M1 muscarinic receptor agonism; CHO-M1 cells, Fluo-4 calcium fluorescence, agonist mode; hits give high values; B-score at 10 µM; 64,000 compounds, 3% hits; AID 626;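 active = fluorescence rise, raw or as B-score row- and column-corrected plate score, outside the 99.7% band of its plate's samples, either direction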
M1 antag conf = M1 muscarinic receptor (rat) antagonism, confirmed | 1,700 compounds, 43% hits | shares compounds with M1 antagonist | calcium response (max-min fluorescence) at 10 µM | CHO-M1 cells, Fluo-4 calcium, ACh EC80 antagonism; hits give low values;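 active = calcium response below the same-plate mean of wells given acetylcholine alone at its 80%-effect dose, minus 3 SD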;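 note: raw fluorescence intensity difference in arbitrary instrument units and not normalized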
mGluR4 antag = selectivity test for M1 antagonists: human mGluR4 receptor; shares compounds with M1 antagonist; CHO-mGluR4 calcium flux, Fluo-4 fluorescence, glutamate EC80; hits give low values; fluorescence response (max-min) at 10 µM; 1,700 compounds, 0.9% hits; AID 678;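 active = fluorescence response below the plate's average for near-maximal glutamate wells, less 3 SD of those wells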;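 note: raw unnormalized fluorescence span taken in the window right after glutamate addition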
* marks the source's active call; other numbers are inactive results; . = not tested or not shown. Cut-off read from the data, not from the text of the source, unless noted: active = inhibition above about 20% (passing the limit was not always enough); inactive = the rest.

SMILES | JNK3 inh | M1 antagonist | FXIa inh mix | HER2 expr 66K | FXIIa mix inh | M1 agonist | M1 antag conf | mGluR4 antag
COc1cc(NS(=O)(=O)c2ccc(NC(=O)c3ccco3)cc2)nc(OC)n1 | . | -2.2* | 4 | 81 | 12 | -1.8 | 665 | 236
CCOc1ccc2c(c1)c1nnc(SCC(=O)N3CCC(C)CC3)nc1n2C | 2 | -4.6* | -2 | 90 | 14 | 1 | 333* | 231
COC(=O)c1[nH]c2ccc(F)cc2c1NC(=O)CCN1CCN(Cc2ccc3c(c2)OCO3)CC1 | 4 | -7.6* | 2 | 108 | 8 | 0.65 | 125* | 204
COc1cccc(CN(Cc2cccnc2)S(=O)(=O)c2ccc(-n3cnnn3)c(C)c2)c1OC | -4 | -1.9 | -2 | 101 | -3 | -0.28 | . | .
CCOC(=O)C1=C(N)n2c(s/c(=C\c3cccs3)c2=O)=C(C(=O)OCC)C1c1cccs1 (stereo not given) | 0 | -0.61 | 0 | 50 | 3 | -0.14 | . | .
Cc1cc(Br)c(S(=O)(=O)n2nnc3ccccc32)cc1C | -3 | -12* | 4 | 104 | 4 | -0.24 | 674 | 228
Cc1cccn2c(=O)c3cc(C(=O)NCc4cccnc4)c(=N)n(C(C)C)c3nc12 | . | -2.5* | -36 | 83 | 7 | -1.2 | 579 | 259
COC(=O)c1c(NC(=O)CSc2nnc(Cn3nnc4ccccc43)n2C)sc(C)c1C | 0 | -2.4* | 11 | 99 | 9 | 1.3 | 430* | 255
O=C(CN1CCC(n2nnc3cc(C(F)(F)F)ccc32)CC1)N1CCc2ccccc21 | -8 | 0.21 | 2 | 90 | 9 | 0.05 | . | .
CCCCC1CC1C(=O)Nc1ccc(OC)c(OC)c1 (stereo not given) | 0 | -0.18 | . | 95 | . | 0.037 | . | .
CSC1=NCCN1C(=O)c1c(F)cccc1F | 3 | -3.1* | -1 | 82 | 1 | 0.55 | 641 | 250
CC(C)(C)c1ccccc1OCC(=O)Nc1ncn[nH]1 | -2 | 1.4 | 10 | 97 | 2 | -1.3 | . | .
Cc1coc(NC(=O)CSc2nc(-c3ccncc3)cc(C(F)(F)F)c2C#N)n1 | 0 | 0.049 | 3 | 54 | 3 | -0.52 | . | .
Cn1c(-c2ccc(F)cc2)cnc1NCc1ccc(C#N)cc1 | -1 | -3.4* | 5 | 100 | 0 | 0.93 | 451 | 202
Cc1ccc(CN2C3=NCCCN3c3ccccc32)cc1 | -10 | -2.8* | 6 | 90 | 12 | 0.79 | 419 | 212
O=C(C1CC1)N1CCc2cc(Br)cc(S(=O)(=O)NCC3COc4ccccc4O3)c21 (stereo not given) | . | 0 | -10 | 266 | 0 | 1.4 | . | .
CCN(CC)CCN(CC)Cc1ccccc1Br | 3 | -3.3* | 4 | 92 | 10 | 0.71 | 451 | 193
O=C(NCCN1CCOCC1)C1CCN(c2nc3ccccc3o2)CC1 | 4 | -2.2* | 10 | 106 | 9 | 0.17 | 458* | 244
Cc1nc(NCc2ccco2)c2c3c(sc2n1)CCC3 | 6 | -1.9* | 2 | 61 | 11 | 0.12 | 621 | 268
CCOC(=O)N1CCN(C(=O)C2CCCN(c3nc4ccc(OCC)cc4s3)C2)CC1 (stereo not given) | -1 | -0.077 | -8 | 64 | -1 | 0.77 | . | .
CC(C)CC(OC(=O)c1ccco1)C(=O)NC1CCCCC1 (stereo not given) | 9 | 0.54 | 5 | 93 | 26 | -1.6 | . | .
Cc1cc(=O)[nH]c(=S)n1-c1ccccc1 | 3 | -1.2* | 10 | 95 | 2 | -0.13 | 653 | 229
CCCCC(=NCCO)C1=C(O)C(C(=O)OC)C(C)(C)CC1=O (stereo not given) | -6 | -3.5* | 4 | 99 | 2 | -0.035 | 674 | 202
COC(=O)c1[nH]c2ccc(Cl)cc2c1NC(=O)CCN1CCN(C2CCCCC2)CC1 | 4 | -9.6* | 7 | 86 | -17 | -0.02 | 51* | 213
CCN(CC)CCCN1C(=O)C(=O)/C(=C(/O)c2ccccc2)C1c1ccccn1 (stereo not given) | -6 | 0.096 | 10 | 113 | 1 | 0.98 | . | .
SMILES | JNK3 inh | M1 antagonist | FXIa inh mix | HER2 expr 66K | FXIIa mix inh | M1 agonist | M1 antag conf | mGluR4 antag
COc1ccc(N(Cc2cc3ccc(C)cc3[nH]c2=O)C(C)=O)cc1 | 0 | 0.39 | 2 | 90 | 3 | -1.6 | . | .
Cc1cccc(Cn2c(Sc3nc(C)cs3)nc3c2c(=O)[nH]c(=O)n3C)c1 | 5 | -7.1* | 5 | 100 | 1 | -0.64 | 524* | 276
COC(=O)c1[nH]c2ccc(C)cc2c1NC(=O)CCN1CCN(C2CCCCC2)CC1 | -6 | -12* | 8 | 91 | 7 | 0.92 | 99* | 204
CCN1CCN(Cc2ccc(NC(=O)Nc3ccccc3Cl)cc2)CC1 | 5 | -3* | -1 | 91 | 4 | 0.091 | 526 | 225
CCCn1c2ccccc2c2nc3ccccc3nc21 | 1 | 0.41 | 1 | 94 | -7 | 1.1 | . | .
CCn1c(SCC(=O)N2CCCC2)nc2c1c(=O)n(C)c(=O)n2C | -2 | . | 0 | 109 | 6 | . | . | .
Cn1c(CCN2CCCCC2)nc2cc(NC(=O)Nc3ccccc3)ccc21 | -11 | -4.4* | -2 | 67 | 7 | 0.4 | 194* | 188
Cc1ccc(Cn2c(SCCN3CCCCC3)nc3c2c(=O)[nH]c(=O)n3C)cc1 | -1 | -1.9* | -1 | 63 | -2 | 0.015 | 457* | 232
CC1(C)Cc2c(c(N3CCOCC3)nc3sc(-c4ccc(C(=O)O)o4)c(N)c23)CO1 | -13 | -0.21 | . | 90 | . | -1.7 | . | .
CCOC(=O)Cn1c(=O)oc2cc(S(=O)(=O)N3CCc4ccccc43)ccc21 | -11 | -3.7* | 7 | 21 | -12 | -2.3 | 533 | 230
Cc1ccc(C)c(NC(=O)c2ccccn2)c1 | -5 | 0.59 | 9 | 98 | 8 | 0.091 | . | .
Cn1c(CCN2CCCCC2)nc2cc(NS(=O)(=O)c3ccccc3)ccc21 | -5 | -5.2* | 6 | 80 | 2 | 0.085 | 448* | 239
COc1cccc(C2N(c3cccc(Cl)c3)C(=O)C3CCCN32)c1 (stereo not given) | -10 | 0.29 | 9 | 70 | -4 | 0.34 | . | .
COc1ccc(-c2ccc(SCC(=O)NCc3ccco3)nn2)cc1 | -7 | -13* | 0 | 111 | 2 | 0.039 | 584 | 211
CCOC(=O)C1=C(C)NC(=O)NC1c1cn(-c2ccccc2)nc1-c1cccs1 (stereo not given) | 6 | -1.6 | -7 | 75 | 5 | -0.79 | . | .
O=C(COC(=O)Cn1cnc2ccccc21)NCCc1ccccc1 | -1 | 0.56 | 11 | 103 | -13 | -0.052 | . | .
CCN(CC)CCOc1cccc(C(C)C)c1 | 1 | -4.5* | 5 | 95 | 6 | -0.029 | 294* | 213
CC(=O)Nc1ccc(S(=O)(=O)N2CCN(C(=O)N3CCOCC3)CC2)cc1 | 0 | 0.067 | -7 | 109 | 0 | 1.4 | . | .
